From PubChem BioAssay
TEAD-YAP inh: TEAD-YAP interaction inhibition; HEK-TIYL cells, TEAD-Gal4/YAP UAS-luciferase luminescence; inhibition, % at 9.12 µM; 1.4% of 640,000 active; AID 1259422; in the data active means inhibition above about 32%;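 further: 0% = median of test compound wells and 100% = reference inhibitor wells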
MITF inh: inhibitors of human MITF. inhibition, % at 2.6 µM. AID 1259374. AlphaScreen MITF homodimerization, bead proximity signal. 0.91% of 650,000 active; in the data active means inhibition above about 50%;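 further: 0% = vehicle wells with protein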
FBW7 act: activators of human E3 ligase FBW7; AlphaScreen FBW7–phospho-cyclin E peptide binding, activator screen; AID 1259310; Q969H0; 0.13% of 650,000 active; normalized activity (activation), % at 26.1 µM; in the data active means normalized activity above about 1.9%;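 further: purified mutant Fbw7 with reduced substrate affinity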
Target sequence (Q969H0 whole entry, looked up): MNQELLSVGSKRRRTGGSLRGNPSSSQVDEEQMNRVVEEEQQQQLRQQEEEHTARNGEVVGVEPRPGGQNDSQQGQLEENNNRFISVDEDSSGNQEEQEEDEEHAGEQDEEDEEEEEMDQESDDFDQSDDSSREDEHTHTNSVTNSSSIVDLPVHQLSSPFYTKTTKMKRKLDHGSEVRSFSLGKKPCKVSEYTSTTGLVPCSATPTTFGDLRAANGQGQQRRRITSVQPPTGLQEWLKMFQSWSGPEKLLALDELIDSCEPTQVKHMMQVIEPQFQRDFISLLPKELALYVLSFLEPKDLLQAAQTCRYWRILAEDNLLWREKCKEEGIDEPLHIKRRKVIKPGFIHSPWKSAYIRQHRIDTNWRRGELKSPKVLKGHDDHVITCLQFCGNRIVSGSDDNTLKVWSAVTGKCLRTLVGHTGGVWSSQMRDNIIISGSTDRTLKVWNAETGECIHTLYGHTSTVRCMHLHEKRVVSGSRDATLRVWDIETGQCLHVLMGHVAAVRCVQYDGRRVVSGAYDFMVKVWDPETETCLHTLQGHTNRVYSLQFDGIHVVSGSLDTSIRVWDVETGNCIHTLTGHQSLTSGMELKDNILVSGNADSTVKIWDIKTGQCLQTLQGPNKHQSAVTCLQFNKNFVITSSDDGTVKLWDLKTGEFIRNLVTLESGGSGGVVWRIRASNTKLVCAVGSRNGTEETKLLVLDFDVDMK
GPR151 ag: activators of human GPR151; Q8TDV0; PathHunter beta-arrestin GPR151 cells, luminescence; activation, % at 11.2 µM; 1% of 650,000 active; AID 1508602; in the data active means activation above about 4.9%;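 further: 0% = median of compound wells and 100% = cells with positive control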
An asterisk follows results filed as active; / = no result shown. Sampled rows, rich in hits. Any-hit rate of the full collection: about 3.5%.

SMILES	TEAD-YAP inh	MITF inh	FBW7 act	GPR151 ag
C=C(C)C(=O)Nc1sc(C)c(-c2ccccc2)c1C(N)=O	-14.9	12.2	0.1	0.9
Cc1[nH]c2ccccc2c1CCN1C(=O)C2CCCCC2C1=O (centres undefined)	6.4	2.9	0.2	-1.0
COc1ccc(Cl)cc1C(=O)N1CCN(c2ccccc2F)CC1	34.3*	0.1	-0.1	3.7
CC(=O)Nc1nnc(-c2cccc([N+](=O)[O-])c2)s1	17.9	13.9	0.4	-2.3
CS(=O)(=O)N(CC(=O)NCCSCc1ccccc1)c1ccc(Cl)c(Cl)c1	3.2	-0.9	0.1	-0.8
Oc1ccc(/C=N/Nc2nnc3c(n2)[nH]c2ccccc23)c(O)c1O	-10.3	110.7*	-0.9	0.1
CC(=O)N1CCc2c(sc(NC(=O)/C=C/c3ccc([N+](=O)[O-])cc3)c2C#N)C1	2.1	1.9	0.2	0.4
COc1ccc(-c2coc3cc(O)ccc3c2=O)c(O)c1O	-7.8	80.3*	0.3	-1.4
COC(=O)c1ccc(CSc2nc3ccncc3[nH]2)cc1	91.5*	4.2	0.3	-2.6
O=S(=O)(NCCc1ccncc1)c1ccc(S(=O)(=O)NCc2ccccc2)cc1	18.1	6.7	0.0	-0.2
COc1cc(Nc2nc(NC3CCC(O)CC3)nc3c2ncn3Cc2ccc(C(F)(F)F)cc2)cc(OC)c1OC (centres undefined)	47.0*	6.6	0.0	1.5
Cc1nc2sccn2c1C(=O)Nc1cccc(OC(F)(F)F)c1	-5.2	17.6	1.9*	0.1
O=C(N/N=C/c1ccc(O)c2ncccc12)c1ccco1	-33.2	104.0*	-0.3	1.1
CC(Oc1ccccc1)C(=O)Nc1ncc(Cc2ccccc2)s1 (centres undefined)	42.4*	-0.3	0.1	-0.8
C/C(=N\NC(N)=O)c1ccc(O)c(O)c1O	4.6	85.9*	-0.3	3.4
CCC(=O)NC(c1ccccc1)c1cc([N+](=O)[O-])c2cccnc2c1O (centres undefined)	-6.1	84.0*	-0.9	-1.2
Cc1cc(NC2CCCCC2)nc(NCc2ccccc2)n1	42.9*	-8.5	0.1	-0.2
Cc1nc(NCCO)c2c3c(sc2n1)CCC3	10.2	3.7	-0.3	0.2
Oc1ccc(CCNc2nc(Nc3ccccc3)nc3c2ncn3-c2ccsc2)cc1	38.4*	-113.3	0.0	-0.2
CCOC(=O)C1=C(C)N=c2s/c(=C\c3cc(OC)ccc3Br)c(=O)n2C1c1cccc(OC)c1 (centres undefined)	3.0	2.4	-0.1	-0.6
Cc1cnc(Nc2ccc(C(F)(F)F)cc2)nc1NCc1cccc(C(F)(F)F)c1	11.1	-21.6	0.0	-2.0
CC(C)Oc1ccc(/C=N/NC(=O)C(=O)NC2CCCCC2)cc1	-5.7	-8.7	0.0	1.4
Cc1ccccc1OCc1nc2ccc(-c3cn[nH]c3C)cc2c(=O)[nH]1	48.0*	6.4	0.1	0.5
O=c1c(-c2ccc(O)cc2)coc2cc(OC3OC(CO)C(O)C(O)C3O)ccc12 (centres undefined)	53.9*	-1.6	0.1	-2.9
Oc1ccc(CCNc2nc(Nc3ccc(N4CCOCC4)cc3)nc3c2ncn3-c2ccsc2)cc1	42.4*	19.3	0.1	-2.1
SMILES	TEAD-YAP inh	MITF inh	FBW7 act	GPR151 ag
CCCC(=O)NC(c1ccc2c(c1)OCO2)c1cc([N+](=O)[O-])c2cccnc2c1O (centres undefined)	17.8	44.1	-0.3	0.0
CCn1cc(CN[C@H]2C[C@H]3C(=O)N[C@@H](C(C)C)C(=O)N3C2)c(C)n1	11.6	14.3	0.0	-0.2
O=[N+]([O-])c1cc(S(=O)(=O)N2CCCCC2)ccc1Sc1cccc[n+]1[O-]	25.1	-8.5	-0.6	0.7
C=CCN1CCN(C(c2ccccc2)c2nnnn2C2CCCC2)CC1 (centres undefined)	-2.6	15.3	1.9*	-0.3
COc1ccc(-n2nnnc2SCC(=O)Nc2ccc(NC(C)=O)cc2)cc1OC	6.8	-0.9	-0.1	1.9
Cc1ccc(C(=O)/C=C/Nc2cccc(Cl)c2C)o1	-13.4	10.2	-0.1	-0.3
COc1ccc(S(=O)(=O)N2CCSC2c2cc(OC)c(OC)cc2OC)cc1 (centres undefined)	43.1*	-2.6	0.0	0.1
Cc1cc(C)c2sc(NC(=O)c3ccccc3C)nc2n1	61.3*	-17.4	0.1	-1.2
COc1ccc(-c2cn3cc(-c4cccc([N+](=O)[O-])c4)nc3n2C)cc1	97.6*	2.3	-0.4	-7.4
CN1C(=O)/C(=C/c2cc(Br)ccc2O)NC1=S	80.0*	-28.4	0.1	1.2
O=c1c(C=NCCc2ccccn2)c(CSc2ccc(Cl)cc2)[nH]n1-c1nc2ccccc2s1	-0.1	65.1*	-0.1	0.9
COc1ccc(C(=O)N/N=C(\C)CC(=O)Nc2cccnc2)cc1OC	33.7*	7.5	0.3	-0.7
COc1cccc(C(=O)NC(C)c2nnc3n2CCN(Cc2ccc(OC)c(C)c2)CC3)c1 (centres undefined)	9.8	11.2	0.0	1.4
Cc1nnc2c(Nc3ccccc3N3CCCCC3)nc3ccccc3n12	-3.5	1.6	-0.1	0.3
CCN(c1cccc(C)c1)S(=O)(=O)c1ccc2c(c1)oc(=O)n2C	44.2*	4.1	0.1	-0.2
Cc1ccc(-c2n[nH]c3c2C(c2ccccc2F)N(c2ccccc2)C3=O)cc1 (centres undefined)	47.8*	3.8	-0.1	1.7
CCCCN(C)C(=O)c1sc2nc(C)nc(N(C)c3ccc(C(C)C)cc3)c2c1C	0.8	-6.8	-0.1	2.6
CCOC(=O)N1CCc2c(sc3[nH]c(=O)n(-c4ccccc4)c(=O)c23)C1	7.7	11.9	0.0	0.4
O=[N+]([O-])c1ccccc1CN1CCC(O)CC1	-9.4	21.2	0.2	1.0
CC(CNC(=O)c1ccc2c(c1)CC(c1nc3ccc(-c4ccnc(N)n4)cc3[nH]1)CO2)c1ccccc1 (centres undefined)	41.2*	-1.7	1.9*	0.0
COc1ccc(-c2nc(Nc3cc(OC)c(OC)c(OC)c3)c3[nH]cnc3n2)cn1	57.4*	12.2	0.3	-0.6
Cc1ccccc1OCc1nc2ccc(-c3cn[nH]c3)cc2c(=O)[nH]1	32.8*	-0.9	0.1	2.2
CCCCCN1/C(=C\C=C\c2n(CCCC)c3cc(Cl)c(Cl)cc3[n+]2CCCCC)N(CCCC)c2cc(Cl)c(Cl)cc21	43.9*	16.9	0.2	-0.9
O=C(NCCCc1cccnc1)c1ccc(-n2cc(NC(=O)C3CCOC3)cn2)cc1 (centres undefined)	31.9*	15.8	0.2	-1.0
COC(=O)C1=C(C)NC2=C(C(=O)CC(c3ccc(C)cc3)C2)C1c1ccc(C)o1 (centres undefined)	7.5	17.1	0.0	0.3
SMILES	TEAD-YAP inh	MITF inh	FBW7 act	GPR151 ag
Cc1cc(Nc2ccccc2C)n2ncnc2n1	-3.0	10.0	-0.1	0.7
COc1ccc(-c2nc(NCCO)c3ncn(-c4ccccc4)c3n2)cc1	61.1*	4.1	0.1	0.7
O=C(Nc1ccc(Cl)c(C(F)(F)F)c1)c1ccc(NC(=O)C2CCCO2)cc1 (centres undefined)	34.1*	13.1	0.1	0.7
CCN(CC)C(=O)C1CCCN(c2nc(NC3CCN(Cc4ccccc4)CC3)c3ncn(-c4ccsc4)c3n2)C1 (centres undefined)	28.5	19.9	-0.5	0.6
COc1cccc(Cn2c(-c3nonc3N)nc3ccccc32)c1	38.0*	9.9	0.1	0.4
CN(CCCc1nc(-c2ccc(Cl)cc2)no1)S(=O)(=O)c1ccc([N+](=O)[O-])cc1	-1.6	6.5	0.0	-0.2
CN(C)c1ccc(C2OCC3(CO2)COC(c2ccc(N(C)C)cc2)OC3)cc1 (centres undefined)	-3.8	3.7	0.0	0.8
CC1CCCN1CC(O)COc1ccccc1 (centres undefined)	0.8	4.6	-0.2	2.2
CCN1C=C/C(=C/c2cccc[n+]2C)c2ccccc21	82.0*	-5.3	-0.1	-0.1
